Records with an inconclusive call do not appear. Activity calls are given as the source filed them. Calls come from the whole dose curve; as a rule, active = well fitted inhibition curve with a large enough effect; inconclusive = small, poorly fitted or top-dose-only effect; inactive = flat fitted curve, though single readings scatter.
Columns and labels:
[1] = qHTS profiling for inhibitors of Plasmodium falciparum proliferation (AID 504749);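 note: 0% = DMSO vehicle and full inhibition = artemisinin control; nearly all actives have a fitted effect of over 60% in size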; conditions: P. falciparum in erythrocytes, SYBR Green DNA, 72 h; at 28.7 µM (top of the series); parasite line A
Procedure, shortened: (§1)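 P. falciparum-infected erythrocytes (0.3% parasitemia, 2.5% hematocrit final) were exposed to compounds for 72 h at 37 C in 5% CO2, then lysed with SYBR Green buffer overnight at room temperature; parasite DNA fluorescence was normalized to artemisinin and DMSO controls.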

[2] = test system: ATS95; test: as above; conditions: P. falciparum in erythrocytes, SYBR Green DNA, 72 h; series mostly up to 28.7 µM
Procedure, shortened: as §1

[3] = test system: C2A; test: as above; conditions: P. falciparum in erythrocytes, SYBR Green DNA, 72 h; series mostly up to 28.7 µM
Procedure, shortened: as §1

[4] = test system: CP237; test: as above; conditions: P. falciparum in erythrocytes, SYBR Green DNA, 72 h; series mostly up to 28.7 µM
Procedure, shortened: as §1

[5] = test system: CP238; test: as above; conditions: P. falciparum in erythrocytes, SYBR Green DNA, 72 h; series mostly up to 28.7 µM
Procedure, shortened: as §1

[6] = test system: CP262; test: as above; conditions: P. falciparum in erythrocytes, SYBR Green DNA, 72 h; series mostly up to 28.7 µM
Procedure, shortened: as §1

[7] = test system: CP265; test: as above; conditions: P. falciparum in erythrocytes, SYBR Green DNA, 72 h; series mostly up to 28.7 µM
Procedure, shortened: as §1

[8] = test system: CP266; test: as above; conditions: P. falciparum in erythrocytes, SYBR Green DNA, 72 h; series mostly up to 28.7 µM
Procedure, shortened: as §1

[9] = test system: CP268; test: as above; conditions: P. falciparum in erythrocytes, SYBR Green DNA, 72 h; series mostly up to 28.7 µM
Procedure, shortened: as §1

[10] = test system: CP269; test: as above; conditions: P. falciparum in erythrocytes, SYBR Green DNA, 72 h; series mostly up to 28.7 µM
Procedure, shortened: as §1

[11] = test system: CP305; test: as above; conditions: P. falciparum in erythrocytes, SYBR Green DNA, 72 h; series mostly up to 28.7 µM
Procedure, shortened: as §1

[12] = test system: CP325; test: as above; conditions: P. falciparum in erythrocytes, SYBR Green DNA, 72 h; series mostly up to 28.7 µM
Procedure, shortened: as §1

[13] = test system: CP329; test: as above; conditions: P. falciparum in erythrocytes, SYBR Green DNA, 72 h; series mostly up to 28.7 µM
Procedure, shortened: as §1

[14] = test system: CP335; test: as above; conditions: P. falciparum in erythrocytes, SYBR Green DNA, 72 h; series mostly up to 28.7 µM
Procedure, shortened: as §1

[15] = test system: Dd2; test: as above; conditions: P. falciparum in erythrocytes, SYBR Green DNA, 72 h; series mostly up to 28.7 µM
Procedure, shortened: as §1

[16] = test system: ECU; test: as above; conditions: P. falciparum in erythrocytes, SYBR Green DNA, 72 h; series mostly up to 28.7 µM
Procedure, shortened: as §1

[17] = test system: HB3; test: as above; conditions: P. falciparum in erythrocytes, SYBR Green DNA, 72 h; series mostly up to 28.7 µM
Procedure, shortened: as §1

[18] = test system: P93_24; test: as above; conditions: P. falciparum in erythrocytes, SYBR Green DNA, 72 h; series mostly up to 28.7 µM
Procedure, shortened: as §1

[19] = test system: PAD; test: as above; conditions: P. falciparum in erythrocytes, SYBR Green DNA, 72 h; series mostly up to 28.7 µM
Procedure, shortened: as §1

[20] = test system: PC26; test: as above; conditions: P. falciparum in erythrocytes, SYBR Green DNA, 72 h; series mostly up to 28.7 µM
Procedure, shortened: as §1

CC(=O)[C@H]1CC[C@H]2C3CC=C4C[C@@H](O)CC[C@]4(C)C3CC[C@]12C (stereo not given in full)
inactive: activity, negative = inhibition [1] -13% | Potency [2] | Potency [3] | Potency [4] | Potency [5] | Potency [6] | Potency [7] | Potency [8] | Potency [9] | Potency [10] | Potency [11] | Potency [12] | Potency [13] | Potency [14] | Potency [15] | Potency [16] | Potency [17] | Potency [18] | Potency [19] | Potency [20]

Source: PubChem BioAssay (NCATS)
